From the supplement of paper PMC9477273

The compounds below were run on DRIVER-selected RNA biosensor (aptazyme) pool (assay: maximum fold change of ribozyme cleavage across biosensor pool versus no-compound control; higher = stronger biosensor response (ligand inhibits cleavage)). Settings: 10 µM.
Procedure, shortened: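 CleaveSeq on a pool of 1,730 array-resynthesized ribozyme biosensors, T7-transcribed at 37°C for 15–30 min with 9 mM rNTPs and one compound at 10 µM (added from 10x DMSO stock), then reverse-transcribed at 50°C. Cleaved and uncleaved products were PCR-barcoded and counted by Illumina sequencing. Fold change of cleavage is the ratio of cleaved:uncleaved read fractions against a no-compound condition, corrected with reference sequences; the value is the maximum over all biosensors.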

SMILES	maximum fold change
O=C(NC1CCN(Cc2ccccc2)CC1)c1cc2c(=O)oc3ccccc3c2s1	7.21
CCOC(=O)c1cnc2c(OC)cccc2c1NCC1COc2ccccc2O1 (centres undefined)	7.13
CC1(C)CC(=O)C(=Cc2c[nH]c3ccccc23)C(=O)C1	2.44
CCN1CCCC1CNC(=O)CS(=O)(=O)Cc1nc(-c2ccc(C)cc2)oc1C (centres undefined)	2.2
COc1ccc(Br)cc1CNCc1sc(C(=O)O)cc1C	3.28
Cc1cc(NC(=O)CSc2nc3ncccc3c(=O)n2CCc2ccccc2)[nH]n1	3.45
CC1CCN(c2ncnc3sc4c(c23)CCC(C)C4)CC1 (centres undefined)	3.18
CCOCCCNC(=O)c1cc(C)nn1-c1ccccc1	2.81
COCCNC(=S)NCc1ccc2[nH]c(C)cc2c1	2.32
COc1ccc(C(=O)Cn2c3ccccc3n3nc(-c4ccccc4)nc23)cc1OC	4.22
CC1=C(C(=O)NCCC2=CCCCC2)C2(CCC(C)CC2)OC1=O (centres undefined)	2.79
O=C(c1cc(-c2ccccc2)n[nH]1)N1CCc2ccccc2C1	4.06
CC1CCN(CCCNC(=O)c2ccc(CS(=O)(=O)Cc3ccc(Cl)cc3)o2)CC1	2.2
CCN(Cc1ccccc1)Cc1csc(C)c1C	3.07
